Only some compounds are listed: those with a hit (about 2.7% of all), similar ones and a draw of the others.
HEK293 tox: cytotoxicity counter-screen for GLP-1 receptor inverse agonists. HEK293 cAMP-luciferase reporter cells, luminescence, 24 h. Potency, µM (highest dose often 38.3 µM), hits mostly inhibitors. 410,000 compounds, 0.13% hits. AID 624418;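 also: loss of luciferase light is scored as toxicity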
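To flag toxic compounds, the library was rerun on cells for 24 hr at 37 deg C and 5% CO2. Viability-linked luminescence was captured 12 min after adding luciferase detection reagent.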
rTrxR1 inhibitor: inhibitors of rat thioredoxin reductase 1 | recombinant rTrxR1, NADPH fluorescence consumption, selenite substrate | Potency, µM (highest dose often 114 µM), usual class: inhibitors | 390,000 compounds, 1% hits | AID 588453; also: nearly all actives have a fitted effect of over 65% in size
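Rat TrxR1 (90 nM in the dispensed reagent) was pre-reduced with 400 uM NADPH for 5 min at room temperature, then incubated with compound for 15 min. After 400 uM selenite was added, NADPH fluorescence (Ex 340/Em 450 nm) was followed for 8 min.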
TrxR1 substrate: rat thioredoxin reductase 1 substrate activity. purified TrxR1 substrate turnover, NADPH consumption readout. 390,000 compounds, 0.01% hits. O89049. Potency, µM (titrated, usually from 114 µM); also: nearly all actives have a fitted effect of over 50% in size
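Rat TrxR1, dispensed at 90 nM, was prereduced with 400 uM NADPH (final) for 5 min at ~22 deg C, then incubated with compound 15 min before 400 uM selenite. A first-read NADPH fluorescence drop versus no-compound background flagged substrates.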
mIDH1 inhibitor: human IDH1 R132H inhibition; 390,000 compounds, 0.093% hits; AID 602179; IDH1-R132H enzyme, NADPH consumption, diaphorase/resazurin fluorescence; Potency, µM (highest dose often 76.6 µM), usual class: inhibitors; O75874; also: nearly all actives have a fitted effect of over 65% in size
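IDH1-R132H (0.5 ug/mL) preincubated 30 min with compound, then NADPH (0.016 mM) and alpha-KG (2 mM) added; 80 min at RT, pH 7.5. Remaining NADPH coupled via diaphorase/resazurin to fluorescence (540/590 nm); concentration-response curves normalized to no-enzyme control.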
GLP1R inv ag: inverse agonists of human GLP-1 receptor | P43220 | AID 624417 | HEK293 GLP-1R CRE-luciferase, luminescence, 24 h; GLP-1R form is constitutively active | 410,000 compounds, 1.6% hits | Potency, µM (top dose mostly 38.3 µM), usual class: inhibitors; also: nearly all actives have a fitted effect of over 55% in size
Target sequence (P43220 whole entry, looked up): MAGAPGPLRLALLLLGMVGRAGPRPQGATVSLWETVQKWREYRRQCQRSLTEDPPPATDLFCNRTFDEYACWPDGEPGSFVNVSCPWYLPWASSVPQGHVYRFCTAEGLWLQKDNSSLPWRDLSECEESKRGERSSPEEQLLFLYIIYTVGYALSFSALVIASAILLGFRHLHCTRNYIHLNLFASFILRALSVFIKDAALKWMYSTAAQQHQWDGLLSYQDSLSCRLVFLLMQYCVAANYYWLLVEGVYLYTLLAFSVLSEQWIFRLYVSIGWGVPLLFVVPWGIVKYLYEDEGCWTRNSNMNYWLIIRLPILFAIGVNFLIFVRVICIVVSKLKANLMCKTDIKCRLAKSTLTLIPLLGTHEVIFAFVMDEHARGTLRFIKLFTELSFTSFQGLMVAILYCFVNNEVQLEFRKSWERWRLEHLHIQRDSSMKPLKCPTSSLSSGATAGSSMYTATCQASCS
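Inverse agonism was detected as reduced cAMP-driven luciferase luminescence after 24 h compound treatment. The cells were HEK293 clones expressing constitutively active human GLP-1R with the reporter. Reporter-only and GPR119 cell lines served as counterscreen controls.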
GLP-1R agonist: GLP-1 receptor (human) agonism; P43220; HEK293 GLP-1R CRE-luciferase, luminescence, 4-6 h; cells express a hypersensitive GLP-1R form; Potency, µM (series often up to 45.6 µM), hits mostly activators; 380,000 compounds, 0.007% hits
Of the large screens only hits and unclear results are named; the others gave an inactive call; ! = repeats disagree. Calls follow the shape of the dose curve; as a rule, active = well fitted curve in the direction sought with a large enough effect; inconclusive = small, poorly fitted or top-dose-only effect, or another doubt; inactive = no such curve, though single readings can be large; an effect the other way counts as inactive or inconclusive.

CCC(O)(CC)C(=O)N(Nc1ccc(C)cc1)c1ccc(C)cc1	GLP1R inv ag 8.9µM
CCOc1cccc(C2c3[nH]c4ccccc4c3CCN2C(=O)CSCc2ccc(F)cc2)c1 (configuration not stated)	GLP1R inv ag inconclusive (no result: GLP-1R agonist)
CCCCNC(=O)COC(=O)c1c2c(nc3ccccc13)/C(=C\c1cccs1)CC2	GLP1R inv ag 6.31µM
CC(=O)Oc1ccc(N2C(=O)C3C4C=CC(C5CC45)C3C2=O)cc1[N+](=O)[O-] (configuration not stated)	rTrxR1 inhibitor 44.7µM
Cc1cc(O)c(C(C)C)cc1NC(=O)Nc1cccc2ccccc12	GLP1R inv ag 6.31µM
C=C1CC2(OC1=O)c1ccccc1CCc1ccccc12	HEK293 tox 10µM, mIDH1 inhibitor inconclusive, GLP1R inv ag inconclusive
Cc1cccc(N=C2NC(=O)/C(=C/C=C/c3ccco3)S2)c1C	HEK293 tox inconclusive, rTrxR1 inhibitor inconclusive
Cc1nc(SCc2cccc(C(=O)O)c2)nc2c1CCCC2	GLP1R inv ag 8.9µM
CCN(CC)CCNC(=O)c1ccc(NC(=O)c2cn(-c3ccc(F)cc3)nc2-c2cccc(OC)c2)cc1	HEK293 tox inconclusive, GLP1R inv ag 8.9µM
Cn1nnc2c(NCc3ccco3)ncnc21	rTrxR1 inhibitor inconclusive (no result: HEK293 tox, mIDH1 inhibitor, GLP1R inv ag, GLP-1R agonist)
CCOC(=O)c1c(C)[nH]c(C)c1S(=O)(=O)N1CCN(c2cccc(C(F)(F)F)c2)CC1	HEK293 tox inconclusive, GLP1R inv ag 5.6µM (no result: GLP-1R agonist)
N#C/C(=C\c1cc(Cl)cc(Cl)c1O)C(=O)NC1CCCCC1	rTrxR1 inhibitor 79.4µM
Cn1cnc2c(=O)oc3ccc(S(=O)(=O)N4CCN(c5cccc(C(F)(F)F)c5)CC4)cc3c21	none (no result: GLP-1R agonist)
Nc1nc(N)c2snnc2n1	none (no result: HEK293 tox, mIDH1 inhibitor, GLP1R inv ag, GLP-1R agonist)
Cc1ccc(NC(=O)CC2Nc3ccccc3NC2=O)cc1Cl (configuration not stated)	rTrxR1 inhibitor inconclusive, GLP1R inv ag 10µM
Cc1cc(C)c2[nH]c(=O)c(C(c3nnnn3C(C)(C)C)N3CCN(C(=O)c4ccco4)CC3)cc2c1 (configuration not stated)	rTrxR1 inhibitor 16µM
O=C(Nc1cc(C(F)(F)F)ccc1Cl)C(NCc1ccccc1)c1ccccc1 (configuration not stated)	GLP1R inv ag 3.55µM
CCCC(=O)OCCNc1cc(SCc2ccco2)c2nonc2c1[N+](=O)[O-]	rTrxR1 inhibitor 4µM
CCn1nc(C)c(CN2CCc3c([nH]c4ccccc34)C2C(C)(C)C)c1C (configuration not stated)	GLP1R inv ag 7.1µM
O=[N+]([O-])c1ccc(/C=N/N=C/c2ccc([N+](=O)[O-])o2)o1	HEK293 tox 10µM, rTrxR1 inhibitor 2.5µM, GLP1R inv ag inconclusive
COc1ccc2sc(-c3ccccc3OC)c(-c3ccc(OC)nc3)c2c1	GLP1R inv ag inconclusive
c1ccc2cnccc2c1	none (no result: HEK293 tox, mIDH1 inhibitor, GLP1R inv ag, GLP-1R agonist)
COc1cc(OC)c(OC)cc1/C=C/c1ccc2ccccc2n1	none (no result: HEK293 tox, mIDH1 inhibitor, GLP1R inv ag, GLP-1R agonist)
CCCS(=O)(=O)c1c(S(=O)(=O)CCC)c2cc(CC)ccn2c1C(=O)c1ccc(Cl)cc1	none (no result: GLP-1R agonist)
CCCCOc1ccc(C(O)(CCC)CCN2CCOCC2)cc1 (configuration not stated)	rTrxR1 inhibitor inconclusive, GLP1R inv ag inconclusive
CCN(c1ccccc1)S(=O)(=O)c1ccc(N2CCN(c3ccc(O)cc3)CC2)nc1	GLP1R inv ag 4.5µM
COCCOC(=O)c1c(C)n(S(=O)(=O)c2ccc(C)cc2)c2ccc(NS(=O)(=O)c3ccc(C)cc3)cc12	none (no result: GLP-1R agonist)
Cc1nc(S(=O)(=O)c2ccc(Cl)cc2)c(NCc2ccccc2)o1	rTrxR1 inhibitor 45µM
COc1ccccc1-c1noc(CCCC(=O)Nc2cc(C)ccc2C)n1	none (no result: GLP-1R agonist)
CCOC(=O)c1ccc(-c2c(-c3ccccc3OC)sc3ccc(OC)cc23)cc1F	GLP1R inv ag 11µM
COc1cccc(C2c3c(-c4ccccc4O)n[nH]c3C(=O)N2Cc2cccnc2)c1 (configuration not stated)	none (no result: GLP-1R agonist)
CCn1c2ccccc2c2cc(CN3CCN(Cc4cc(OC)ccc4O)CC3)ccc21	GLP1R inv ag inconclusive
Cc1ccc(S(=O)(=O)N2CCCC2C(=O)OCc2ccco2)cc1 (configuration not stated)	rTrxR1 inhibitor 7.9µM
CCOC(=O)c1ccc(N2C(=O)[C@@H](c3ccccc3)[C@H]2c2ccccc2)cc1	GLP1R inv ag 5µM
CN1C(=S)N(c2cccnc2)C(=O)/C1=C\c1ccc(C(C)(C)C)cc1	GLP1R inv ag 11.2µM
CCN1C(C(=O)c2ccccc2)=C(OC(=O)COc2ccc(OC)cc2)c2ccccc2S1(=O)=O	rTrxR1 inhibitor 12.6µM, GLP1R inv ag inconclusive (no result: GLP-1R agonist)
CCOc1cc(CNCCO)cc(Br)c1OCc1ccccc1Cl	HEK293 tox inconclusive, GLP1R inv ag inconclusive
COc1cc(NC(=O)Cc2c(C(=O)O)c(C)cn2C)cc(OC)c1	none (no result: GLP-1R agonist)
Cc1cccc(C)c1NC(=O)Cn1c(=O)cc(C)c2c(C)nn(-c3cccc(Cl)c3C)c21	none (no result: GLP-1R agonist)
COc1ccc(C(=O)/C=C/C(=O)N(Cc2ccc3c(c2)OCO3)C(C(=O)NC2CCCCC2)c2ccncc2)c(O)c1 (configuration not stated)	GLP1R inv ag inconclusive
Cc1ccccc1C(=O)c1cccn1CC(=O)NCCCN1CCc2ccccc2C1	GLP1R inv ag 10µM
CCCCC(=O)NC(=S)Nc1cccc(NC(=O)c2ccco2)c1	rTrxR1 inhibitor 8.9µM
COc1cc([N+](=O)[O-])ccc1NC(=O)NCC1CCN(Cc2ccc(Cl)cc2)CC1	HEK293 tox inconclusive, GLP1R inv ag 10µM
CC1(C(=O)NCc2cccc3ccccc23)CCN1Cc1ccccc1OC(F)F (configuration not stated)	GLP1R inv ag 13µM (no result: rTrxR1 inhibitor, TrxR1 substrate, mIDH1 inhibitor)
Cc1nncn1-c1ccc(C(=O)Nc2cc(F)ccc2F)cc1	none (no result: GLP-1R agonist)
O=C1CCN(CCc2ccccc2)CCN1C(CSc1ccc(Br)cc1)c1ccccc1 (configuration not stated)	none (no result: HEK293 tox, mIDH1 inhibitor, GLP1R inv ag, GLP-1R agonist)
CCCC[n+]1c(/C=C/c2c(OC)cc(OC)cc2OC)ccc2ccccc21	none (no result: HEK293 tox, mIDH1 inhibitor, GLP1R inv ag, GLP-1R agonist)
Cn1c(=N)n(CC(=O)c2ccc(Cl)c(Cl)c2)c2ccccc21	GLP1R inv ag 7.08µM
COc1ccc(Br)cc1C(C[N+](=O)[O-])c1c(N)n(C)c(=O)n(C)c1=O (configuration not stated)	HEK293 tox 10µM, rTrxR1 inhibitor inconclusive, GLP1R inv ag inconclusive
CN1C/C(=C/c2cccnc2)C(=O)/C(=C/c2cccnc2)C1	HEK293 tox inconclusive, rTrxR1 inhibitor 10µM, GLP1R inv ag inconclusive
CCN1C(C(=O)c2ccccc2)=C(OC(=O)c2ccc(Cl)cc2)c2ccccc2S1(=O)=O	rTrxR1 inhibitor inconclusive, GLP1R inv ag inconclusive (no result: GLP-1R agonist)
COc1ccccc1NC(=O)c1sc2ncn(Cc3ccccc3Cl)c(=O)c2c1C	none (no result: GLP-1R agonist)
CCC(/C=C1\Sc2ccc(OC)cc2N1CCO)=C\c1sc2ccc(OC)cc2[n+]1CCO	GLP1R inv ag 10µM

Screening results as filed in PubChem BioAssay.
